This is a sample that favours compounds with a hit; in the whole collection about 2.3% have one here.
M1 antag: blocks human M1 muscarinic receptor. CHO-K1 hM1, Fluo-8 calcium fluorescence, ACh EC80 antagonist. inhibition, % at 3 µM. actives 1.3% (n = 360,000). AID 588852;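 active = percent inhibition above its own plate's cutoff, namely the mean of that plate's compound wells plus 3 SD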;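 also: peak over basal fluorescence ratio during 140 s after agonist addition; 0% = ACh EC80 plus DMSO and 100% = DMSO alone without agonist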
Target sequence (P11229 whole entry, looked up): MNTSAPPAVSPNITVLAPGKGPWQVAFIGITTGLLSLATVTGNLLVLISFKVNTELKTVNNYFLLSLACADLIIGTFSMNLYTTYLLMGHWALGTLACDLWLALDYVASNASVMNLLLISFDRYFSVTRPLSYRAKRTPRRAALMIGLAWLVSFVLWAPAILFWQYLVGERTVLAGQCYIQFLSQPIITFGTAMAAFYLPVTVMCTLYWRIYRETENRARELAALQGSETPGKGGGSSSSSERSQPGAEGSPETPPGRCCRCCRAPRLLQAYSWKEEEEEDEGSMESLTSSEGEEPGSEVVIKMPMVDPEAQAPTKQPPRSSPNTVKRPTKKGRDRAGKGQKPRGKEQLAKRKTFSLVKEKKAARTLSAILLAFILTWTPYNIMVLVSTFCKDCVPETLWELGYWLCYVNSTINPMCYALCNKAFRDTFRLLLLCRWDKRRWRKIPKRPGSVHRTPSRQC
CHRM1 PAM: potentiates human M1 receptor response to acetylcholine. P11229. CHO-K1 hM1, Fluo-8 calcium fluorescence, ACh EC20; 0% = ACh EC20, 100% = maximal ACh. activation, % at 3 µM. actives 0.088% (n = 360,000). AID 588819; in the data active = activation above about 19%, passing the limit was not always enough
M1 PAM parental: counter-screen for M1 PAMs: effect in parental CHO-K1 cells; ATP EC20, Fluo-8 calcium fluorescence; 0% at ATP EC20, 100% at ATP max; activation, % at 3 µM; actives 0.02% (n = 360,000); AID 602247;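 active = activation above the run cutoff, the mean activation of all test compounds plus 3 SD, cut at about 40% in these data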;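 also: peak over basal fluorescence ratio in a 140 s read after ATP addition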
M1 ag: human M1 muscarinic receptor agonism; actives 0.33% (n = 360,000); AID 588814; activation, % at 3 µM; P11229; CHO-K1 hM1, Fluo-8 calcium fluorescence, agonist mode; 0% DMSO, 100% acetylcholine EC100;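 active = activation above the run's mean compound activation plus 3 SD, cut at about 16% in these data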;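 also: peak over basal fluorescence ratio within a 140 s kinetic read after compound addition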
CHO-K1 Ca ag: counter-screen for M1 agonists: effect in parental CHO-K1 cells; actives 0.48% (n = 360,000); activation, % at 3 µM; AID 602248; Fluo-8 calcium fluorescence; scaled to maximal ATP response, vehicle zero; in the data active = activation above about 15%;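 also: untransfected CHO-K1 host cells lacking M1 receptor as counterscreen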
CHO-K1 Ca antag: nonselective inhibitor or artifact in parental CHO-K1 cells | ATP-induced calcium, Fluo-8 fluorescence | inhibition, % at 3 µM | actives 0.6% (n = 360,000);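 active = inhibition above a per-plate cutoff, the plate's mean sample inhibition plus 3 SD, cut at about 24% in these data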;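 also: 0% = DMSO plus EC80 ATP and 100% = DMSO alone without ATP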
Active calls of the source: *; . = no result shown.

SMILES	M1 antag	CHRM1 PAM	M1 PAM parental	M1 ag	CHO-K1 Ca ag	CHO-K1 Ca antag
O=C(NCCN1CCOCC1)C(=O)NCC1OCCN1S(=O)(=O)c1ccccc1 (stereo not drawn)	-1	-4	-2	-2	0	4
O=C(NCC(c1ccco1)N1CCCCC1)c1ccc(COc2ccc(Cl)cc2)cc1 (stereo not drawn)	80*	-26	22	-5	2	-4
CC(C)CN(C(=O)COC(=O)CSc1ccccc1F)c1c(N)n(Cc2ccccc2)c(=O)[nH]c1=O	-11	8	-7	-2	1	61*
CC(=O)Nc1ccc(NC(=O)c2nc(S(=O)(=O)Cc3cccc(C)c3)ncc2Cl)cc1	17	-6	-30	-5	0	11
CCN=C1SC(C(=O)Nc2cc(Cl)cc(Cl)c2)CC(=O)N1CC (stereo not drawn)	-10	6	17	-4	1	-15
CCOc1ccc(CCNC(=O)COC(=O)c2c(C)nn(-c3ccccc3)c2C)cc1OCC	4	2	4	-6	0	-7
CCC1(CC)NC(=O)N(CC(=O)N2CCc3ccccc32)C1=O	-23	10	13	-5	0	-11
COc1ccc(CNC(=O)[C@@H]2CC=C[C@@H]3CCN(Cc4ccc(Cl)c(Cl)c4)C(=O)[C@@H]32)cc1	-4	10	0	-2	0	-6
CC(=O)N1CCCc2cc(S(=O)(=O)N3CCCC(C(=O)N4CCN(c5cc(C)ccc5C)CC4)C3)ccc21 (stereo not drawn)	41*	-15	-9	3	14	14
Nn1c(SCC(=O)N2CCCC2)nnc1-c1cccs1	-5	3	-11	-4	0	27*
Cc1ccc2nccc(C(=O)N3CCCC(Nc4ccc(C)c(C)c4)C3)c2c1 (stereo not drawn)	-14	10	21	-3	2	-16
COc1cc(OC)cc(C2=Cc3ccc(OC)cc3C(CC(C)=O)N2c2ccc(C#CC3(O)CCCCC3)cc2)c1 (stereo not drawn)	.	.	28	.	1	-13
COC(=O)/C(=C\C=C\c1ccccc1)NC(=O)c1ccccc1	-4	-3	-9	-4	3	29*
COc1ccccc1NC(=O)Nc1nc(C(C)(C)C)cs1	-6	7	37	-4	31*	-25
COc1cc(CN2CCN(C(c3ccccc3)c3ccccc3)CC2)cc(OC)c1OC	96*	-30	-3	-9	2	8
CN(CCOc1ccccc1)C(=O)C1CCN(C(=O)c2ccc(F)cc2)CC1	-15	9	4	-2	1	-2
Cc1sc2ncnc(NCC3COc4ccccc4O3)c2c1C (stereo not drawn)	30	-17	-5	-5	10	27*
Cc1ccc(C)c(CN2C(=O)CSc3ccc(C(=O)NCCN4CCOCC4)cc32)c1	-5	0	12	-10	1	-12
CN1CCC(OC2c3ccccc3CCc3ccccc32)CC1	99*	-30	12	-6	3	-11
Cc1ccc(C(=O)OCC(=O)NCCc2ccc(F)cc2)cc1S(=O)(=O)N1CCOCC1	-3	7	18	-1	3	-14
COc1ccc(OC)c(C(=O)c2ccc(C(=O)Nc3ccc4ccccc4c3)cc2)c1	-3	-5	-16	-3	0	27*
O=C(NCC(=O)N1CCN(Cc2ccc3c(c2)OCO3)CC1)c1ccccc1F	2	0	1	0	1	-14
Nc1c(C(=O)O)sc2nc3c(cc12)CCCC3	-5	10	7	9	16*	5
Cc1ccccc1NC(=O)c1ccc(F)c(S(=O)(=O)N2CCCCC2)c1	-7	6	0	-1	19*	2
O=C(NCCc1ccc(O)c(Br)c1)c1ccc(Br)o1	.	.	-4	.	2	-14
SMILES	M1 antag	CHRM1 PAM	M1 PAM parental	M1 ag	CHO-K1 Ca ag	CHO-K1 Ca antag
O=C(CCNS(=O)(=O)c1ccc2nsnc2c1)N1CCN(c2ccncc2)CC1	62*	-30	10	-10	0	-16
N#CC1(NC(=O)COc2ccccc2[N+](=O)[O-])CCCCC1	37*	-15	-8	-6	1	-8
CCOC(=O)[C@]12CCC=C1N(Cc1ccc(Cl)cc1Cl)C(=O)[C@H](CC(=O)NCc1cccc3ccccc13)C2	.	.	9	.	1	1
CN(C)CCCN1c2ccccc2CCc2ccccc21	87*	-25	7	-6	1	5
O=C/C=C/c1c(-c2ccccc2)cc2oc3ccccc3cc1-2	-15	16	8	-2	2	-4
O=[N+]([O-])c1ccc(N2CCN(c3ccc([N+](=O)[O-])cc3CO)CC2)c(CO)c1	13	-16	-26	2	18*	8
CN(c1ccc(F)cc1)S(=O)(=O)c1ccc(Cl)c(C(=O)Nc2ccncc2)c1	34*	-18	-24	0	10	34*
CC1CN(Cc2nc3c(c(=O)n(C)c(=O)n3C)n2CCN2CCOCC2)CC(C)O1 (stereo not drawn)	14	-2	-2	-4	0	-4
CN(C)S(=O)(=O)c1cccc(NC(=O)c2cccc(S(=O)(=O)N3CCCCCC3)c2)c1	33*	-21	-20	-4	8	6
Cc1ccc2c(c1)nnn2C1CCN(S(=O)(=O)c2ccc(C(=O)N3C(C)CCCC3C)cc2)CC1 (stereo not drawn)	33*	-12	-12	1	6	16
COc1cccc(C(=O)C2CCCN(Cc3cn[nH]c3C3CCCCC3)C2)c1 (stereo not drawn)	27	-23	-12	-13	0	17
CCC(Oc1ccc(F)cc1)C(=O)N1CCCCCCC1 (stereo not drawn)	-5	11	23	3	0	-8
Cc1c(Cc2ccc3c(c2)OCO3)sc(NC(=O)c2cccc3ccccc23)c1C(N)=O	101*	-33	19	-13	2	2
COc1ccc(OC)c(NP2(=O)OCC(C)([N+](=O)[O-])CO2)c1 (stereo not drawn)	-19	16	3	0	1	-9
Cc1ccc(C(=O)NC(=S)c2c(C)cc3ccccn23)cc1	-2	0	3	-8	0	1
Cc1ccc(N(CC(=O)N2CC(=O)Nc3ccccc32)S(=O)(=O)c2ccc3c(c2)OCCO3)cc1	-2	6	-3	-3	0	29*
COc1ccc(N2CCN(C(=O)CC(C)S(=O)(=O)c3ccc4c(c3)NC(=O)CO4)CC2)cc1 (stereo not drawn)	9	-9	-18	3	10	17
Cc1ccc(NS(=O)(=O)c2ccc(C(=O)NCc3ccccn3)cc2)cc1	8	-2	0	28*	19*	-4
Cc1cc(C)nc(/N=C(\N)Nc2ccc(C(C)C)cc2)n1	14	-14	-4	3	16*	4
Cc1nc(SCc2ccc(Cl)cc2)ncc1C(=O)O	2	-5	1	-1	21*	17
COc1ccc(OCC(O)CNS(=O)(=O)c2cccs2)cc1 (stereo not drawn)	-10	10	7	1	0	-6

Assay outcomes: PubChem BioAssay, The Scripps Research Institute Molecular Screening Center
